# This is one part of a sample in which hits are shown more often than they occur.
# Dicer inh: human Dicer pre-microRNA cleavage inhibition | z-score at 25 µM | AID 1347074 | Q9UPY3 | cat-ELCCA pre-miR-21 Dicer processing, chemiluminescence; active compounds read high | actives 6% (n = 47,000); in the data active means z-score above about 3, passing the limit was not always enough;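 further: plate controls were vehicle for no effect and no enzyme for full effect; higher signal means more uncleaved substrate so more Dicer inhibition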
# Target sequence (Q9UPY3 whole entry, looked up): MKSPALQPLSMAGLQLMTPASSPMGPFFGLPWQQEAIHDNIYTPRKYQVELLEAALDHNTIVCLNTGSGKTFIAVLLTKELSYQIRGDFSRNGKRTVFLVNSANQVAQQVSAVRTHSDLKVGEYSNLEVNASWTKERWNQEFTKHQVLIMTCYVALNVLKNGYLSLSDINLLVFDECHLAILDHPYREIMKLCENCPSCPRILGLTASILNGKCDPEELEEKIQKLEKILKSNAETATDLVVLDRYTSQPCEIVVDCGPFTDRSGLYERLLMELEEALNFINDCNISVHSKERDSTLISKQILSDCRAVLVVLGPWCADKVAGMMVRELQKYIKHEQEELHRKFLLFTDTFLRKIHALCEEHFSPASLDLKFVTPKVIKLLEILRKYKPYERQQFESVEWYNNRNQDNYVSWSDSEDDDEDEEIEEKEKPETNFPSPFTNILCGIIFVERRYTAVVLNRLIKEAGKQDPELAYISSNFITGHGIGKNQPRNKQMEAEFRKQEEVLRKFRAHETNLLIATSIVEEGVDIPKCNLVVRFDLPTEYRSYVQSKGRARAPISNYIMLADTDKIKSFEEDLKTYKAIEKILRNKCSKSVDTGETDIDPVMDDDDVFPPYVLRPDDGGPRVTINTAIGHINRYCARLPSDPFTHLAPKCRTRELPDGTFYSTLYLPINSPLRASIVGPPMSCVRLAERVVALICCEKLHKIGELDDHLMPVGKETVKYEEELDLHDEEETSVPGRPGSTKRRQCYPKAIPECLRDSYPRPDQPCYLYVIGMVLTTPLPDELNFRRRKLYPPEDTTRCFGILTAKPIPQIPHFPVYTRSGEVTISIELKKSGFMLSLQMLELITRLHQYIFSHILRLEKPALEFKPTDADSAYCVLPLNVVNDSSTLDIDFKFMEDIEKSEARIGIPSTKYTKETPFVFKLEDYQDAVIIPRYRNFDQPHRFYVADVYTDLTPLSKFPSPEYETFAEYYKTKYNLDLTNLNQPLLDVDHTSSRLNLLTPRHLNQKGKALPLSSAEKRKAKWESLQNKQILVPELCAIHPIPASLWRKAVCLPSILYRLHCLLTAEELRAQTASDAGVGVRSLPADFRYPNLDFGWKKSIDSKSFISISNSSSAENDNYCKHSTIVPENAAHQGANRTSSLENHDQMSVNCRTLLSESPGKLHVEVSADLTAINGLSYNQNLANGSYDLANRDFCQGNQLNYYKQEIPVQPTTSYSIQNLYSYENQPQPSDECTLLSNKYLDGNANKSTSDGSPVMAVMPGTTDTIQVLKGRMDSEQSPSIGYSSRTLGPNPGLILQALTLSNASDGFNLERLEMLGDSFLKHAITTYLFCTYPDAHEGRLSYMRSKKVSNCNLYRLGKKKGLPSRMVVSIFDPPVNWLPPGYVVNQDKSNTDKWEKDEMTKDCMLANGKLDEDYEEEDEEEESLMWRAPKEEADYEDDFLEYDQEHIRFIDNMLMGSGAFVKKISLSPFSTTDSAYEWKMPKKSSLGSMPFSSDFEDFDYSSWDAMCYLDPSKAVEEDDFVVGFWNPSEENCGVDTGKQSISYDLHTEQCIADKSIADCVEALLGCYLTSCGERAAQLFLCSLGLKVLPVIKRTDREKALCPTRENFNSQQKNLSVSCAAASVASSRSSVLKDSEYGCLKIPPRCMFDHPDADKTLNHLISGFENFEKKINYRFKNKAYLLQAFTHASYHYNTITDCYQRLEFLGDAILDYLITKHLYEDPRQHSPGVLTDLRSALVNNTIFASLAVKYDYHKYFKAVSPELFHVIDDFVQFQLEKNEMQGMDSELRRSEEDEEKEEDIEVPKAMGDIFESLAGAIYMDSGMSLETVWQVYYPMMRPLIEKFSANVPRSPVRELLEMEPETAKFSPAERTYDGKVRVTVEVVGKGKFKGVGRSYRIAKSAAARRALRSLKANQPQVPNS
# * hit, by the source's call.
SMILES,Dicer inh
NS(=O)(=O)c1ccccc1Oc1ccc(Cl)cc1Cl,-1.46
COc1ccc(Oc2coc3cc(OCCc4ccccc4)ccc3c2=O)cc1,1.26
O=c1oc2c(-c3ccccc3F)cc(O)cc2s1,9.17
Cn1c(=O)n(CC(=O)O)c(=O)c2c1nc1n2CCCN1c1ccc(F)cc1,0.5
FC(F)(F)Oc1ccc(-n2ccc(-c3ccccc3)nc2=S)cc1,0.03
CCOC(=O)CN1C(=O)C(=O)c2ccccc21,4.6*
CCOc1ccc(C2/C(=C(/O)c3ccc(C)cc3)C(=O)C(=O)N2CC(C)O)cc1 (centres undefined),-0.91
CN(C)/C=N/c1c(C#N)cnn1-c1ccc(Cl)cc1,-1.23
O=C(c1cnc2cc(-c3ccccc3)nn2c1)c1cc(Cl)ccc1O,-1.73
Clc1ccc2c(c1)C1CC(c3ccccc3)=NN1C(c1ccncc1)O2 (centres undefined),15*
Cn1c(=O)c2c(nc3n2CC(=O)N(CCc2ccccc2)C3)n(C)c1=O,-0.33
CCOC(=O)COc1nsnc1N1CCOCC1,0.26
O=C1NC(c2ccccc2Cl)Nc2sc3c(c21)CCN(Cc1ccccc1)C3 (centres undefined),1.91
CCN(CC)CCNc1nc2c(c(=O)[nH]c(=O)n2C)n1Cc1ccc(Cl)cc1,-3.55
C=CCSc1ncnc2c1sc1nc(C)cc(C)c12,3.08*
O=C(Nc1ncnc2sc3c(c12)CCC3)c1ccc(F)cc1,1.83
Nc1cccc(C2=Nc3cccc4cccc(c34)N2)c1,3.18*
C[C@]12CC[C@@H](O)CC1CCC1C2CC[C@](C)(C(=O)O)C1/C=C1/Nc2ccccc2C1=O (some centres undefined),1.48
Cc1ccc(S(=O)(=O)Nc2cccc3ccccc23)cc1,2.92
COc1ccc(-n2ccc(-c3ccccc3)nc2=S)cc1,0.19
Cc1ccc2c(c1)C(O)(CC(=O)c1ccc3c(c1)OCCO3)C(=O)N2 (centres undefined),0.8
CC1CCN(C(=O)CN2C(=O)C(=O)c3ccccc32)CC1,1.49
COc1cccc2c(=O)c3ccccc3oc12,-0.98
Cc1ccc(OC2=NS(=O)(=O)c3ccccc32)cc1,0.25
COC(=O)CSc1ccc([N+](=O)[O-])c(SCC(=O)OC)n1,-0.81
SMILES,Dicer inh
NNC(=S)NCCc1ccc(Cl)cc1,4.53*
Fc1ccc(-c2cn3nc(C(F)(F)F)sc3n2)cc1,0.32
O=S(=O)(c1ccc(Cl)cc1)N(CCc1ccccn1)c1ccccc1,-1.34
Cc1cc(C)n(-c2ccc(-n3cccc3/C=C(\C#N)S(C)(=O)=O)cc2)n1,0.25
Cc1occc1-c1nnc(SCCC(=O)O)o1,1.42
O=C(O)c1ccc2c(c1)[C@@H]1C=CC[C@@H]1[C@H](c1ccccc1Br)N2,3.11*
COc1ccc(-c2cc3nccc(-c4cc(Cl)ccc4O)n3n2)cc1,5.19
COc1ccc(-c2nc3n(n2)C(c2cccc(OC)c2OC)C2=C(CCCC2=O)N3)cc1OC (centres undefined),-0.07
CCOc1cc(N2CCOCC2)c(OCC)cc1NS(=O)(=O)C(C)C,1.44
CCCOC(=O)C1=C(C)NC2=C(C(=O)CC(C)(C)C2)C1c1ccc(N(CC)CC)cc1 (centres undefined),0.92
C#CC(O)(c1ccccc1)c1ccccc1,0.09
Fc1cccc(CN2CCN(C3CCCC3)CC2)c1,3.78*
C[C@]12CC=CCC1CCC1C2CC[C@](C)(C(=O)O)C1/C=C1/Nc2ccccc2C1=O (some centres undefined),3.89*
Cc1cccc(C)c1OCC(O)CN1C(=O)NC(C)(C)C1=O (centres undefined),-0.53
Fc1cccc(CN2CCN(Cc3cccc4ccccc34)CC2)c1,0.8
CC(C)(C)c1ccc(OCc2nnc(N)s2)cc1,4.04*
CC(C)NC(=S)N/N=C/c1ccco1,1.2
COc1cccc(OC)c1C(=O)Oc1ccc2c(=O)c(-c3ccccc3)coc2c1,-0.38
CC1(C)SC(c2ccc(C3NC(C(=O)O)C(C)(C)S3)cc2)NC1C(=O)O (centres undefined),-2.37
Nc1nc(-c2ccccc2O)cs1,4.46*
N#CC1=C(N)Oc2c(sc3ccccc23)C1c1cccs1 (centres undefined),-1.22
O=C(O)CC(CC(=O)O)c1ccc(Cl)cc1Cl,-2.23
COC(=O)c1cc(=O)n(-c2cc(C(F)(F)F)cc(C(F)(F)F)c2)[nH]1,0.48
N#C/C(=N\OC(=O)c1ccc(Cl)cc1)S(=O)(=O)c1ccc(Cl)cc1,-3.76
Nc1nc(-c2ccc3ccccc3c2)cs1,0.5
SMILES,Dicer inh
CCOC(=O)C(C(=O)NCC1CCCO1)C1CCCCC1 (centres undefined),3.97*
Cc1ccc(-c2cc(C(F)F)n3ncc(C(=O)NC4CC4)c3n2)cc1,2.59
Cc1[nH]n(-c2ccccc2)c(=O)c1C(c1ccccn1)c1c(C)[nH]n(-c2ccccc2)c1=O,-4.58
Cc1c(-c2nnc(-c3cccc(C(F)(F)F)c3)o2)sc2nc(-c3ccc(Cl)cc3)nn12,-0.53
CCOC(=O)c1sc(=S)n(C)c1C,2.89
CCOc1cccc(C2Nc3c(C)cc(C)cc3-c3cc(C)nn32)c1O (centres undefined),2.6
N/C(=N\S(=O)(=O)c1cc(C(F)(F)F)cc(C(F)(F)F)c1)N1CCSCC1,5.54*
COc1ccc(N2CCCCC2)c([N+](=O)[O-])c1,-1.22
O=C(O)CSc1ccc(F)cc1Cl,-0.34
O=C(Nc1ccc(-c2nc3ccccc3o2)c(O)c1)c1ccc([N+](=O)[O-])o1,0.35
CCn1c(/C=C/c2cccc(Br)c2)nc2ccccc2c1=O,0.11
COC(=O)C1=NN(c2ccc(OC)cc2)C2C(=O)N(c3ccc(Br)cc3)C(=O)C12 (centres undefined),0.67
Oc1ccccc1C1=NN2C(C1)c1cc(Cl)ccc1OC2c1ccsc1 (centres undefined),12.4*
O=C(O)C1C2C=CC(C2)C1C(=O)N1CCc2ccccc21 (centres undefined),2.53
CC(=O)/C(C=Nc1cc(C)on1)=C(\C)O,-1.04
CCOc1ccc2nc(NC3=NCN(CCN4CCOCC4)CN3)nc(C)c2c1,-0.56
COc1ccc(NC(=S)NCCNC(=O)OC(C)(C)C)c(OC)c1,-1.47
COc1cccc(C2N=C(N)Nc3nc4ccccc4n32)c1 (centres undefined),2.07
N#Cc1nc(-c2ccccc2)oc1NCc1ccccc1,6.36*
COc1ccc(C2Oc3c(OC)cccc3C3CC(c4cc(OC)ccc4O)=NN32)c(OC)c1 (centres undefined),2.82
Cc1ccc(C(=O)O)cc1-n1c(C)ccc1C,0.45
CC(C)(C)NC(=S)Nc1cc(Cl)ccc1Cl,1.65
O=c1oc2c(-c3cccc(Cl)c3)cc(O)cc2s1,6.23*
